Assay outcomes from PubChem.
PfHsp90 set2: reduces growth (ATP signal) of yeast expressing P. falciparum Hsp90; S. cerevisiae expressing PfHsp90, BacTiter-Glo ATP, 48 h; yeast lacking PDR1 and PDR3 efflux regulators; inhibition, % at 9.4 µM; actives 0.32% (n = 310,000);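 active = every replicate shows inhibition above about 80%, whatever the replicate mean, limit read from the data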
tim10-1 inh: inhibits growth of tim10-1 mutant yeast; S. cerevisiae tim10-1 ts strain growth, BacTiter-Glo, 24 h; inhibition, % at 20 µM; actives 2.2% (n = 330,000); AID 463190;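 active = inhibition of at least 40%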;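 note: mutant grown at 25 °C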
V-ATPase pHluor: regulators of yeast V-ATPase proton transport; actives 0.37% (n = 350,000); AID 504577; S. cerevisiae, pHLuorin cytosolic pH fluorescence; response, % at 10 µM; in the data active = response mostly above about 7.3%, no sharp cut-off; inactive = mostly below about 5.4%; note: actives read high
SKKanGAS inh: inhibitors of SKKanGAS S. pyogenes growth in kanamycin (SK-promoter or general growth effect); actives 1.3% (n = 300,000); BacTiter-Glo, 6 h; AID 1662; inhibition, % at 7.5 µM;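 active = mean replicate score, as percent of positive control median, at least 50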;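 note: strain carries kanamycin resistance gene driven by streptokinase promoter and grows in 40 µg/ml kanamycin; loss of luminescence reflects streptokinase promoter inhibition or plain growth inhibition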
TIM10 inh: TIM10 yeast growth inhibition; S. cerevisiae TIM10 strain growth, BacTiter-Glo luminescence, 24 h; inhibition, % at 10 µM; actives 1.4% (n = 330,000);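 active = inhibition of 40% or more at the single tested concentration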;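 note: wild-type TIM10 isogenic control strain grown at permissive 25 °C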
tim23-1 inh: growth inhibitors of tim23-1 mutant yeast; S. cerevisiae tim23-1 growth, BacTiter-Glo luminescence, 24 h; inhibition, % at 20 µM; actives 1.3% (n = 330,000); AID 463212;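 active = growth inhibition of the mutant yeast at or above 50%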;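 note: temperature-sensitive mutant grown at 25 °C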
tim10-1 confirm: confirmation of tim10-1 mutant yeast growth inhibitors; inhibition, % at 20 µM; actives 56% (n = 7,400); S. cerevisiae tim10-1 ts strain growth, BacTiter-Glo, 24 h; shares compounds with tim10-1 inh; AID 463213;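 active = inhibition of yeast growth at or above a set limit in either of two repeat tests at 20 µM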;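 note: tim10-1 mutant grown at permissive 25 °C to find synthetic lethal compounds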
Large screens that a line does not name were inactive (follow-up assays come after a bar, where shown). Only some compounds are listed: those with a hit (about 4.6% of all), similar ones and a draw of the others.

Cc1c(C(=O)N2CCCCC2)nn(-c2ccc(Cl)cc2)c(=O)c1C#N	none (no result: PfHsp90 set2)
CC(C)(CO)NC(=S)NCc1ccco1	none
NS(=O)(=O)c1ccc(CCNC(=O)c2ccc(NC3=NC4CS(=O)(=O)CC4S3)cc2)cc1 (stereo not drawn)	none
CC(C)c1cc2c(c(O)c1O)[C@@]13CCCC(C)(C)C1CC2OC3=O (stereo partly drawn)	tim10-1 inh 43 | tim10-1 confirm 35
NCCCC[C@@H](C(=O)N1CCNCC1)n1cc([C@@H](N)CC(N)=O)nn1	none (no result: SKKanGAS inh)
Cn1c(NCCCO)nc2c(c1=O)C1(CCCCC1)Cc1ccccc1-2	tim10-1 inh 54 (no result: SKKanGAS inh) | tim10-1 confirm 38
COc1ncccc1C(=O)NC1CCCc2c1cnn2-c1cc(C)cc(C)c1 (stereo not drawn)	tim10-1 inh 48 | tim10-1 confirm inactive
CC(C)(C)C(=O)Nc1cccc(-c2nc3ccccc3c(=O)o2)c1	tim10-1 inh 40 | tim10-1 confirm 48
O=C1C(Cc2ccccc2)Nc2ncnc(N3CCN(c4ccccc4)CC3)c2N1Cc1ccc(Cl)cc1 (stereo not drawn)	none
CCCCNc1c(-c2cccc(SC3CCCCC3)c2)nc2ccc(Cl)cn12	none
O=C1CN(C(=O)COC(=O)CCc2ccccc2O)c2ccccc2N1	none (no result: SKKanGAS inh)
Cc1ccc(C)c(OCCC(=O)OCC(=O)N2CCN(S(=O)(=O)c3ccc(Cl)cc3)CC2)c1	tim10-1 inh 44.8 | tim10-1 confirm 29.4
O=c1c2c(-c3cccs3)csc2ncn1/N=C/c1ccc(OC(F)F)cc1	tim10-1 inh 46.6 | tim10-1 confirm 38.8
N=c1n(Cc2ccccc2)c2ccccc2n1CC(O)COc1ccc(Cl)cc1Cl (stereo not drawn)	tim10-1 inh 40 (no result: SKKanGAS inh) | tim10-1 confirm inactive
Cc1cccc(Nc2nnc(SCC3CCCCO3)s2)c1C (stereo not drawn)	tim10-1 inh 48 | tim10-1 confirm 33
O=[N+]([O-])c1ccc(Cl)c(/C=N/n2c(COc3ccccc3)n[nH]c2=S)c1	none
Cc1ccc(-c2cc(C(=O)Nc3cccnc3)c3ccccc3n2)s1	tim10-1 inh 42 | tim10-1 confirm inactive
Cc1ccccc1C(=O)Nc1ccc(C(=O)N/N=C/c2ccncc2)cc1	none
CCOc1ncccc1C(=O)NCC(c1ccccc1)N(C)C (stereo not drawn)	none
O=C1CC(=C2c3ccccc3-c3ccccc32)C(=O)N1CCN1CCN(c2cccc(Cl)c2)CC1	tim10-1 inh 41 | tim10-1 confirm inactive
O=C(Nc1ccc(Oc2ccc(NC(=O)c3ccco3)c(NC(=O)c3ccco3)c2)cc1)c1ccco1	none (no result: PfHsp90 set2)
O=C(O)c1ccc(CNC(=O)C23CC4CC(CC(C4)C2)C3)cc1	none
CC1CCC(NC(=O)CCCn2sc3ccccc3c2=O)CC1 (stereo not drawn)	tim10-1 inh 41.1 | tim10-1 confirm inactive
CSc1ccc(/C=N/NC(=O)CNc2cccc3ccccc23)cc1	none
COc1cccc(OC)c1-c1nn2c(-c3ccco3)nnc2s1	tim10-1 inh 45.3 | tim10-1 confirm 31.3
COc1cc(C2CC(=O)Oc3cc(C)c(Br)c(C)c32)cc(OC)c1OC (stereo not drawn)	none (no result: SKKanGAS inh)
Cc1ccc(S(=O)(=O)n2cc(CO)c3ccccc32)cc1	none (no result: tim10-1 inh, SKKanGAS inh, TIM10 inh, tim23-1 inh)
CN(C)c1ccc(C(=O)c2ccc(O)cc2O)cc1	tim10-1 inh 40.9 | tim10-1 confirm inactive
COC(=O)C[C@@H]1C[C@H]2c3cc(NC(=O)Nc4ccccc4F)ccc3O[C@H]2[C@H](CO)O1	none (no result: PfHsp90 set2, tim10-1 inh, SKKanGAS inh, TIM10 inh, tim23-1 inh)
O=C(NCCc1ccc(Cl)cc1)C1CCN(S(=O)(=O)c2cccs2)CC1	tim10-1 inh 50 | tim10-1 confirm 40
Cc1ccc(-c2csc(N(CCO)CCCn3c(C(F)(F)F)nc4ccccc43)n2)cc1	tim10-1 inh 44 | tim10-1 confirm inactive
COc1cccc2[nH]c3c(N4CCC(C)CC4)ncnc3c12	tim10-1 inh 41.5 | tim10-1 confirm inactive
COC(=O)c1ccc(NS(=O)(=O)c2ccc(SC)cc2)cc1	tim10-1 inh 40 | tim10-1 confirm inactive
O=C(c1ccco1)N1CCN(c2ncnc3scc(-c4cccs4)c23)CC1	tim10-1 inh 45.6 | tim10-1 confirm inactive
COc1ccc(CCNCC(O)Cn2c3ccccc3c3ccccc32)cc1OC (stereo not drawn)	none
COc1ccc(NC(=O)c2cc(C)cc(C)c2)cc1S(=O)(=O)N1CCCCC1	none (no result: SKKanGAS inh)
